According to PubChem BioAssay AID588689 (Southern Research Specialized Biocontainment Screening …, 2011):
The campaign covered roughly 340,000 compounds. About 1,000 (0.29%) were called active. Rule as the data show it: inconclusive = inhibition above about 29% without an active follow-up result; inactive = below that. The list is a sample of the results. Results with a measured potency or affinity are listed apart.

Biological target: Genome polyprotein (Dengue virus type 2 (strain 16681-PDK53)) (UniProt P29991)
Sequence (P29991 whole entry, looked up): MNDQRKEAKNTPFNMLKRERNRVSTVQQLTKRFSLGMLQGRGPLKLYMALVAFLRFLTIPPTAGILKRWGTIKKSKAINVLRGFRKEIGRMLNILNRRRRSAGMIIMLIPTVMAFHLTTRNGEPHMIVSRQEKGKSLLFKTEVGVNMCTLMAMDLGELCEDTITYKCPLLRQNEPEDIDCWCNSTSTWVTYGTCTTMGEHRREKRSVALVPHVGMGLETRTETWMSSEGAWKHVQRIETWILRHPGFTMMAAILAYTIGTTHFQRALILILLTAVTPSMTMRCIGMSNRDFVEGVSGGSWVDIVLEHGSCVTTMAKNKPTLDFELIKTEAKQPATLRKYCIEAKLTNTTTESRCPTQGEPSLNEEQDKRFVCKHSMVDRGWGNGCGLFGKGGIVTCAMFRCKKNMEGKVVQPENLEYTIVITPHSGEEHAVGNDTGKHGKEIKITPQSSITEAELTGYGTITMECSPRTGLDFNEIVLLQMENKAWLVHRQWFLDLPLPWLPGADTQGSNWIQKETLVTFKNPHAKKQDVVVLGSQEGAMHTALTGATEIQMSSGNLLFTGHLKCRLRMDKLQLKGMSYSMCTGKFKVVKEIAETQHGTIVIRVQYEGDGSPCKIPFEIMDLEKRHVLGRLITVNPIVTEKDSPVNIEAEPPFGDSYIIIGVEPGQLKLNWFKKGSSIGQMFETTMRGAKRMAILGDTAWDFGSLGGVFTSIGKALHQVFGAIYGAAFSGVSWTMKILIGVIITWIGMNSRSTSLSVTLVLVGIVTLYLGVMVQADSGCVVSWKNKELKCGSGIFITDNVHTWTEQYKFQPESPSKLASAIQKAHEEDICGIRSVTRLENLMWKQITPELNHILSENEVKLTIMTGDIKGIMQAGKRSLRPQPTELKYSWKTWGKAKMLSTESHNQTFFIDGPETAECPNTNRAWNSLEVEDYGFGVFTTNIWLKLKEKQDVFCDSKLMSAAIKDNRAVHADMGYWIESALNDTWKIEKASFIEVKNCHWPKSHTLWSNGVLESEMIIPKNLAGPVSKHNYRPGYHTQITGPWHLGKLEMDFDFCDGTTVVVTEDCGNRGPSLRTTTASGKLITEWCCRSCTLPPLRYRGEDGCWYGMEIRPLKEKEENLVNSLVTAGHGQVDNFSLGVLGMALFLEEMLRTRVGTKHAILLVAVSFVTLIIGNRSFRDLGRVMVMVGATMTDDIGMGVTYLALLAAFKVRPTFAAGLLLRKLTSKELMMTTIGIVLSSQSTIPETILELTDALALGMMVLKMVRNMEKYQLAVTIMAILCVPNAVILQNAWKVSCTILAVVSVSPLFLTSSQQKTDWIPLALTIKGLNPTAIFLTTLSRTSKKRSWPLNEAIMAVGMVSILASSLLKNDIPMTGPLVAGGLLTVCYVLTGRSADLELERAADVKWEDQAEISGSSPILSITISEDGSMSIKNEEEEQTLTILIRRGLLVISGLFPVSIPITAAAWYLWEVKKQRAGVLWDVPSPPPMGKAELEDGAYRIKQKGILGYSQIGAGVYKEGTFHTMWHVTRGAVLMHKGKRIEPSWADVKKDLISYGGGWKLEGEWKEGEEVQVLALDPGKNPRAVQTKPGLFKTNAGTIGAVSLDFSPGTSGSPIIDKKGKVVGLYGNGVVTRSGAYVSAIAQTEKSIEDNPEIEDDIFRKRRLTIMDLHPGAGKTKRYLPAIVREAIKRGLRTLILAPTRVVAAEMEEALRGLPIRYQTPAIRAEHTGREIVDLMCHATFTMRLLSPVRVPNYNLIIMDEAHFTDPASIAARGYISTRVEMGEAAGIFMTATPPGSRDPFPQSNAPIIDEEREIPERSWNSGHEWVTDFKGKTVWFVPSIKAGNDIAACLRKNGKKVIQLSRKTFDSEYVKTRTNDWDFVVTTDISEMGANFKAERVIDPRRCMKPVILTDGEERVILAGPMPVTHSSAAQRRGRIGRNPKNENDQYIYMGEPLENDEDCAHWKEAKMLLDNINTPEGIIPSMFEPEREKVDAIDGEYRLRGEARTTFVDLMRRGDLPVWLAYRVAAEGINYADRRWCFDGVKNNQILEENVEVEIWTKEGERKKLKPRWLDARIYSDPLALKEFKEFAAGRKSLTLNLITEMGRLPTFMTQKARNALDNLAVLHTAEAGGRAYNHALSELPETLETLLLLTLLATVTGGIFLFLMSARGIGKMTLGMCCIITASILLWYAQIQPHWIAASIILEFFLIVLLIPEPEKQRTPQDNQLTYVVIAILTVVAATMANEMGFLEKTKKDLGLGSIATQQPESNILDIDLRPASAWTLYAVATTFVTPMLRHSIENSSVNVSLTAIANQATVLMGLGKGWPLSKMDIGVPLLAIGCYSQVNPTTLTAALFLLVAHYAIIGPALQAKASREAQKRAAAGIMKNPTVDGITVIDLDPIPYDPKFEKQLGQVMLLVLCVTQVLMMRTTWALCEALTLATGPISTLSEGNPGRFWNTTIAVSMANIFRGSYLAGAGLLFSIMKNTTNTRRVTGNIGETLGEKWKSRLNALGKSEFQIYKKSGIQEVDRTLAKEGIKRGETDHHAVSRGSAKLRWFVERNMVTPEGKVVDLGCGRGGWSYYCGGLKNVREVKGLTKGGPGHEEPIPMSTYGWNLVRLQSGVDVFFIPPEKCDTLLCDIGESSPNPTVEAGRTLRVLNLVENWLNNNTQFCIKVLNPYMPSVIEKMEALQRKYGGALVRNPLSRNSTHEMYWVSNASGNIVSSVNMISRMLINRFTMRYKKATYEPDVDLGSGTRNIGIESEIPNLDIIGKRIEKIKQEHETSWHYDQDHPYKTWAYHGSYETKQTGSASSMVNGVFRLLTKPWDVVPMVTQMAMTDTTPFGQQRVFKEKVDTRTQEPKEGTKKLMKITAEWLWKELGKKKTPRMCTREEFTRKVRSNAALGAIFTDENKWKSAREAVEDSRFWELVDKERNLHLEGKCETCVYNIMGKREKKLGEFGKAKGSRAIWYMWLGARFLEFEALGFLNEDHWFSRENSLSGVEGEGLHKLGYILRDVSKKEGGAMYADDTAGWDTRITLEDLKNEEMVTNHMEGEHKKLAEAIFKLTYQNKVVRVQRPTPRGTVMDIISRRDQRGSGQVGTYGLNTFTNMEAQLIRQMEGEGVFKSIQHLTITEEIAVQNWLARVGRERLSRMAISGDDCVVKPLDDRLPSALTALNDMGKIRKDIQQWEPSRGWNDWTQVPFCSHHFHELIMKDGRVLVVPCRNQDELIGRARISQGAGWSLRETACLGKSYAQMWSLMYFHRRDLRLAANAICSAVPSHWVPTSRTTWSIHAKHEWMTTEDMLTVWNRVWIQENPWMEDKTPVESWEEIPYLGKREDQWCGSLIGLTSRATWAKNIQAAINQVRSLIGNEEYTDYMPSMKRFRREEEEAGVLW
Assay: flavivirus cap methylation enzyme inhibition – biochemical, confirmation dose response, primary screen (AID 588689)
Conditions: Dengue-2 NS5 methyltransferase capping enzyme assay, at 25 µM, stronger effect = higher value
[1] = measured here: pilot screen replicate inhibition

| Structure (SMILES) | inhibition | inhibition [1] |
| --- | --- | --- |
| CCOc1ccc(OCC)c(S(=O)(=O)n2cnc(C)c2)c1 | 4.27% (inactive) | – |
| CC(C)N1CCc2c(sc(NC(=O)c3ccco3)c2C(N)=O)C1 | -17.8% (inactive) | – |
| O=C(NN=C1CCN(Cc2ccccc2)CC1)c1ccccc1 | -11% (inactive) | – |
| CSc1nc(N)nc2c1ncn2CC(=O)NCCCc1ccccc1 | -9.58% (inactive) | -1.21% |
| Cc1cc(O)c(C(C)C)cc1N=Cc1cc([N+](=O)[O-])ccc1O | 73.1% (inactive) | – |
| Cc1cc(O)c(C(C)C)cc1N=Cc1ccccc1O | 73.5% (inactive) | – |
| CN(C(=O)c1cc(C(=O)N(C)c2ccccc2)cc([N+](=O)[O-])c1)c1ccccc1 | -8.48% (inactive) | – |
| Cc1ccc(C(=O)c2coc3cc([N+](=O)[O-])c(O)c([N+](=O)[O-])c23)cc1 | 8.29% (inactive) | – |
| Cc1oc2ccc(O)cc2c1C(=O)c1ccc(Br)cc1 | 1.53% (inactive) | – |
| COc1ccc(OC)c(C(=O)c2c(C)oc3cc([N+](=O)[O-])c(O)c([N+](=O)[O-])c23)c1 | 25.1% (inactive) | – |
| Cc1oc2ccc(O)cc2c1C(=O)c1ccc([N+](=O)[O-])cc1 | -2.6% (inactive) | – |
| CCc1ccc(NC(=O)Cn2ncc3c4ccccc4n(C)c3c2=O)cc1 | -6.09% (inactive) | – |
| CCCOc1ccc(C(=O)CCC(=O)Nc2ccc(N3CCN(C)CC3)cc2)cc1 | -15.3% (inactive) | – |
| CCOC(=O)c1c(C)nn(-c2ccc(NC(=O)/C=C/C(=O)O)cc2)c1C | -3.06% (inactive) | – |
| COC(=O)c1c(NC(=O)/C=C/C(=O)O)sc(C)c1-c1ccc(C)cc1 | -1.47% (inactive) | – |
| CCOC(=O)c1c(NC(=O)/C=C\C(=O)O)sc(C)c1-c1ccccc1 | -5.1% (inactive) | – |
| CCc1c(C)sc(NC(=O)/C=C/C(=O)O)c1C(N)=O | -7.73% (inactive) | – |
| COC(=O)c1c(NC(=O)/C=C/C(=O)O)sc(Cc2ccccc2)c1C | 8.38% (inactive) | – |
| COC(=O)c1c(NC(=O)/C=C/C(=O)O)sc(C)c1-c1ccc(C)c(C)c1 | 18.9% (inactive) | – |
| CCOC(=O)c1c(NC(=O)/C=C/C(=O)O)sc(C)c1-c1ccc(F)cc1 | 23.7% (inactive) | – |
| Cc1sc(NC(=O)/C=C/C(=O)O)c(C(N)=O)c1-c1ccc(C(C)(C)C)cc1 | 15.2% (inactive) | – |
| NC(=O)C1(N2CCCCC2)CCN(C2CC(=O)N(Cc3cccs3)C2=O)CC1 (stereo unspecified) | -7.74% (inactive) | – |
| O=C(N/N=C/c1ccccc1O)C(=O)Nc1ccccn1 | -0.76% (inactive) | – |
| CCCn1c(SCc2cc(=O)[nH]c3ccccc23)nc2c1c(=O)n(C)c(=O)n2C | -2.04% (inactive) | -0.155% |
